ERa SRC1 pot – enhances coactivator binding to human estrogen receptor alpha. 86,000 tested, 1.3% active. AID 639. P03372. TR-FRET ERalpha-LBD/SRC-Cy5 coactivator binding, 2 h; 100 = basal binding, no effect. coactivator binding (% of control), % at 25.6 µM; in the data active means activity above about 200%;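 further: binding measured in presence of low estradiol as agonist stimulus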
ERa SRC1 inh – blocks coactivator binding to human estrogen receptor alpha | 86,000 tested, 1.7% active | TR-FRET ER-alpha LBD / SRC-1 peptide, estradiol-bound | P03372 | inhibition, % at 25.6 µM; in the data active means inhibition above about 50%
Candida biofilm – kills Candida albicans biofilms | 85,000 tested, 0.14% active | C. albicans biofilm + clotrimazole, Alamar Blue | AID 834 | inhibition, % at 6 µM;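 active means inhibition above 20%; inactive means inhibition below 20%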;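 further: preformed 24 hr biofilms exposed to compound for 48 hr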
Smad3 inh – blocks human Smad3 binding to FoxH1 peptide. 88,000 tested, 0.29% active. P84022. AID 630. inhibition, % at 25 µM. TR-FRET Smad3/Dy647-FoxH1 peptide binding, europium anti-His;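 active means compounds that reduce the energy-transfer binding signal between the protein and its labelled peptide by more than half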
Target sequence (P84022 whole entry, looked up): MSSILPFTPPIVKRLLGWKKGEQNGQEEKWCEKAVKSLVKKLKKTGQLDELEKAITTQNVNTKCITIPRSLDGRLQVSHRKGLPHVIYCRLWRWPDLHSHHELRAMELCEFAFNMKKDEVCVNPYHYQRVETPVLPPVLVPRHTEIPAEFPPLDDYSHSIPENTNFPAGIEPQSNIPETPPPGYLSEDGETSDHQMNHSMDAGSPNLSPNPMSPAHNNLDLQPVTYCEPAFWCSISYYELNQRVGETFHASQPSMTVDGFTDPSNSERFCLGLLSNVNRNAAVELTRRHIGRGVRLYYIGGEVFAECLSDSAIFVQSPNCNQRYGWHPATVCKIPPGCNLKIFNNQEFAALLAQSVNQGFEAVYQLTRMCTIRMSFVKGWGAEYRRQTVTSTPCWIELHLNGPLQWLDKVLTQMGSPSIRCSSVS
ERb SRC1 inh – ER-beta (human) coactivator binding inhibition | Q92731 | TR-FRET ER-beta LBD / SRC1-Cy5 peptide binding; receptor agonist-loaded with 1 µM estradiol | inhibition, % at 25.6 µM | 86,000 tested, 1.3% active | AID 633;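 active means compounds whose percent inhibition of the receptor-coactivator binding signal exceeds about 50% in the single-dose screen, limit read from the data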
Of the large screens only hits and unclear results are named; the others gave an inactive call; [ ] = remark or other dose. A selection: hits, their analogues and other compounds. The true share with any hit is near 3.6%.

CCn1c2ccccc2c2nnc(SCc3cc(=O)n4ccsc4n3)nc21	none
COC(=O)c1sc(NC(=O)Cc2cccs2)nc1C	none
CC(C)CCn1cnc2c(cnn2-c2ccc(Cl)cc2)c1=O	none
N#Cc1cc2ccccc2nc1SCc1ccccn1	none
CCN(CC)CC[n+]1ccc2c(C)c3[nH]c4ccc(O)cc4c3c(C)c2c1	Smad3 inh 68 (no result: ERa SRC1 pot, ERa SRC1 inh, Candida biofilm, ERb SRC1 inh)
Cc1ccc(O)c(C(=O)c2cnc3c(c2)CN(CCC(C)C)C(=O)N3)c1	none
Cc1ccccc1Nc1nnc(SCC(=O)NCc2ccco2)s1	ERa SRC1 inh 84.8[fluorescence artefact?], ERb SRC1 inh 53.6
Cc1ccccc1Nc1nc(N)nc(CSc2nc3ccccc3c(=O)n2C)n1	ERa SRC1 inh 78.3
Cc1csc(SCC(=O)c2cc(C)n(Cc3cccs3)c2C)n1	none
O=c1c2ccccc2nc2n1CCCCC2	none
Cc1ccc(-c2nc3nc4ccccc4nc3n2Cc2ccco2)cc1	Smad3 inh 64.3
CSc1ccccc1C(=O)NCc1ccc2c(c1)OCO2	none
CCC(Sc1nc(C)cc(=O)[nH]1)C(=O)Nc1nc2c(s1)CCCC2 (centres undefined)	none
O=C(CSc1cccc(C(F)(F)F)c1)NC(=O)NCc1ccco1	ERa SRC1 inh 53.5
COc1ccc2c(c1)c(=O)oc1cc(OCC(=O)N3CCc4ccccc4C3)ccc12	ERa SRC1 pot 237[fluorescence artefact?], ERa SRC1 inh 71[fluorescence artefact?], ERb SRC1 inh 62
CNS(=O)(=O)c1cccc(C(=O)OCc2cc(Cl)cc3c2OCOC3)c1	none
Cc1cc(N2CCN(Cc3ccccc3)CC2)n2nc(C)c(-c3ccccc3)c2n1	none
COc1ccc(-n2cnnc2SCC(=O)c2cc(C)n(Cc3cccs3)c2C)cc1	ERa SRC1 pot 248[fluorescence artefact?]
O=C(c1cc(-c2cccs2)nc2ccccc12)N1CCN(S(=O)(=O)c2ccccc2)CC1	ERa SRC1 pot 201.2[fluorescence artefact?]
CC(OC(=O)c1cc(=O)[nH]c2ccccc12)c1ccccc1 (centres undefined)	none
CC(C)CCC[C@@H](C)[C@@H]1CC[C@@H]2[C@H]3CC[C@H]4C[C@@H](N)CC[C@]4(C)[C@@H]3CC[C@]21C	none (no result: ERa SRC1 pot, ERa SRC1 inh, Candida biofilm, ERb SRC1 inh)
CC(C)NC(=O)c1ccc(COCC(F)(F)C(F)F)cc1	Smad3 inh 65.2
Nc1[nH]c(=O)nc2c1ncn2[C@H]1O[C@H](CO)[C@@H](O)[C@@H]1O	none (no result: ERa SRC1 pot, ERa SRC1 inh, Candida biofilm, ERb SRC1 inh)
CC(C)(C)OC(=O)N[C@@H](Cc1ccccc1)c1nnc(SCC(=O)O)o1	ERb SRC1 inh 92[fluorescence artefact?]
CCC(Sc1ncnc2sc(C)c(C)c12)C(=O)OC (centres undefined)	ERa SRC1 inh 63.2[fluorescence artefact?], ERb SRC1 inh 60.6
Cc1cc(C(=O)CSc2nnc(-c3ccc(OC(F)F)cc3)o2)c(C)n1Cc1cccs1	ERa SRC1 inh 55[fluorescence artefact?]
Cc1onc(-c2ccccc2)c1C(=O)Nc1cccc2nsnc12	ERa SRC1 pot 266
O=C(c1ccccc1)c1ccccc1C(=O)N1CCOCC1	none
CCOC(=O)c1c(NC(=O)CSc2nncn2C)sc(C)c1C	none
Clc1cccc(-c2ccc(/C=N/n3cnnc3)o2)c1Cl	ERa SRC1 inh 51[fluorescence artefact?]
Cc1cc(NC(=O)COC(=O)[C@H](Cc2c[nH]c3ccccc23)NC(=O)c2ccc(F)cc2)no1	none
C=CCn1c(O)c(C(CC)=NCc2cccnc2)c(=O)[nH]c1=O	ERb SRC1 inh 50
Cc1ccccc1CSCC(=O)NC(=O)NCc1ccco1	ERa SRC1 inh 55.0
Cc1nc(NCc2ccco2)c2c(C)c(C)sc2n1	none
CCC(=O)Nc1sc2c(c1C#N)CC(C)(CC)OC2 (centres undefined)	none
c1csc(-c2nn3c(C4COc5ccccc5O4)nnc3s2)c1 (centres undefined)	none
CN(C)c1ccc(N2CN=C3SCC(=O)N3C2)cc1	ERb SRC1 inh 86.0[fluorescence artefact?]
CCCSc1nnc(Nc2ccccc2C)s1	none
Cc1ccc(C)c(C(=O)c2c(C)nc3sccn23)c1	none
CCCCOC(=O)c1cc(-c2ccc(/C=N/n3cnnc3)o2)ccc1Cl	ERa SRC1 inh 56.4
COc1ccc(CC(=O)NC(C)c2nnc(SCCOc3ccc(OC)cc3)n2C)cc1 (centres undefined)	none
Cc1ccc(-n2nc3ccc(NC(=O)c4ccc5c(c4)OCO5)cc3n2)cc1	ERa SRC1 inh 87.6[fluorescence artefact?], ERb SRC1 inh 66.2[fluorescence artefact?]
COc1ccc2nc(NC(=O)C3CCCN(S(=O)(=O)c4c(C)noc4C)C3)sc2c1 (centres undefined)	ERb SRC1 inh 83.5[fluorescence artefact?]
CCNC(=O)CSc1ncnc2sccc12	ERa SRC1 inh 66.2[fluorescence artefact?]
CC(=O)c1cccc(NC(=O)CN(c2ccccc2)S(C)(=O)=O)c1	ERa SRC1 pot 711[fluorescence artefact?], Smad3 inh 58
CCc1cccc(CC)c1-n1c(SCc2cc(=O)n3ccsc3n2)nnc1-c1cccnc1	none
CC(=O)C1=C(C)NC(C)=C(C(C)=O)C1c1ccc(-c2ccccc2Cl)o1	none
Cc1sc2ncnc(SCc3ccco3)c2c1C	none
CCC(C)(C)n1c(=O)[nH]c2c(c1=O)CCC2	none
CN1Cc2cc(C(=O)c3cc(Cl)cc(CSc4ncccn4)c3O)cnc2NC1=O	ERa SRC1 inh 56
C/C(N)=C(/C#N)C(=O)CSc1nnc(SCc2ccc(Cl)cc2)s1	none
COc1ccc(S(=O)(=O)c2c(N)n(Cc3ccco3)c3nc4ccccc4nc23)cc1	ERa SRC1 inh 83[fluorescence artefact?], ERb SRC1 inh 78[fluorescence artefact?]
CCS(=O)(=O)c1ccc2oc(SCC(=O)NC3CCCC(C)C3C)nc2c1 (centres undefined)	none
CCOC(=O)c1cnc(SC)nc1Sc1ccccc1	none
CC(C)C(NS(=O)(=O)c1cccs1)C(=O)NCc1ccc2c(c1)OCO2 (centres undefined)	none
Cc1nnc(NC(=O)c2c(-c3ccccc3)noc2C)s1	none
COc1ccccc1NC(=O)COc1ccccc1	none
Cn1cnnc1SCC(=O)Nc1sc2c(c1C(N)=O)CCC2	ERa SRC1 inh 94.0[fluorescence artefact?], ERb SRC1 inh 93.2[fluorescence artefact?]
CCOc1ccccc1C1C(C#N)=C(SCC(=O)OC)NC(=O)C1C(=O)OC (centres undefined)	ERb SRC1 inh 85[fluorescence artefact?] (no result: Candida biofilm)
CCc1ccc(-n2nc3ccc(NC(=O)c4ccc5c(c4)OCO5)cc3n2)cc1	ERa SRC1 pot 362.4[fluorescence artefact?]
Nn1c(SCC(=O)NC(=O)NCc2ccccc2)nnc1C1CC1	ERb SRC1 inh 81[fluorescence artefact?]
c1ccc(CN2CCN(c3ncnc4nc[nH]c34)CC2)cc1	none
Cc1ccc(CCCC(=O)O)cc1C	none (no result: ERa SRC1 pot, ERa SRC1 inh, Candida biofilm, ERb SRC1 inh)
CN(C)S(=O)(=O)N(CC(=O)Nc1ccc(F)c(F)c1)c1ccccc1	none
CCOC(=O)c1c2c(n(C)c1COC)C(=O)C(=O)c1ccc(Br)cc1-2	ERa SRC1 inh 84.7, Smad3 inh 75.4
COc1ccc(Cn2c3nc4ccccc4nc3c3c(=O)n(Cc4ccco4)c(C)nc32)cc1	ERa SRC1 inh 75, ERb SRC1 inh 60[fluorescence artefact?]
O=c1nc2n(c3ccccc13)Cc1ccccc1-2	none
Cc1cc(C(=O)CSc2nnc(-c3ccco3)o2)c(C)n1Cc1ccco1	ERa SRC1 inh 54[fluorescence artefact?]
COc1cccc(/C=C2\N=C(SC)SC2=O)c1OC	none
O=C(Cn1c(=O)oc2cc(S(=O)(=O)N3CCCCCC3)ccc21)NC1CCCCC1	ERa SRC1 pot 348.5
O=C(c1cc(-c2cccs2)nc2ccccc12)N1CCN(S(=O)(=O)c2cccc(F)c2)CC1	none
Cc1cnn(-c2ccc3nnc(-c4ccc(Br)cc4)n3n2)c1	ERa SRC1 pot 284[fluorescence artefact?]
CC(=O)c1cccc(NC(=O)CN(c2ccccc2F)S(C)(=O)=O)c1	none
Cc1noc(C)c1CSCC(=O)OCc1nc2ccccc2c(=O)n1CC#N	none

Bioassay records deposited in PubChem BioAssay by several laboratories.
